Measured values: PubChem BioAssay AID2702 (National Center for Advancing Translational Sciences (NCATS), 2010)
The source made the active and inactive calls.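 Rule for the calls: active = compounds blocking 15-hLO-2 with IC50 at or below the top tested dose, none here; inactive = the rest.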

Each compound was assayed against Polyunsaturated fatty acid lipoxygenase ALOX15B (Homo sapiens) (UniProt O15296) (assay: Cuvette-Based Assay fo Inhibitors of 15-hLO-2 (15-human lipoxygenase 2)). Conditions: purified 15hLO-2, arachidonic acid, UV 234 nm cuvette.
Description: Human lipoxygenase 15hLO-2 is a member of the closely related lipoxygenase family of enzymes which catalyze the site-specific oxidation of arachidonic acid to various hormone precursor molecules and as such is a candidate for drug development in a variety of disease areas, such as cancer and inflammation. Inhibition of 15hLO-2 activity was screened by utilizing arachidonic acid as a substrate. The extent of hydroperoxide product formation was measured by a secondary chromogenic reaction in which xylenol orange (XO, Sigma-Aldrich, cat. number 39,818-7) reacts with the ferric ions produced from the reaction between the hydroperoxide and ferrous ions. The Fe(III)-XO complex is characterized with red-shifted absorbance at 560 nm. A purified preparation of human 15hLO-2 was supplied by Professor Ted Holman, University of California, Santa Cruz. This assay is includes some confirmation and follow-up compounds for related primary screening assay AID 881. Assay Provider: Holman, T.R., University of California, Santa Cruz Screening Center PI: Austin, Christopher P. Screening Center: NIH Chemical Genomics Center
For control experiments, 2 mL of substrate buffer (7 uM arachidonic acid / 25 mM HEPES / 0.01% (v/v) Triton X-100, pH 7.5) was aliquoted in a cuvette with a magnetic stir bar. After equilibrium was ensured, an aliquot of inhibitor solvent was added (DMSO or MeOH), and equilibrium was once again assured. The reaction was started by adding enzyme to the cuvette and the reaction was followed until completed. The inhibition experiments were performed as above, except the actual inhibitory compound was added instead of vehicle. To achieve an IC50, typically 5 concentrations of the inhibitor were studied. If the inhibitor concentration was constant, then five different reaction volumes were used. Step \ Parameter \ Value \ Description 1; UV-Vis; 234 nm; Equilibration 2; Reagent; 2 mL; Substrate buffer 3; UV-Vis; 234 nm; Equilibration 4; Reagent; varies; Compound 5; UV-Vis; 234 nm; Equilibration 6; Reagent; 50-200 nM; Enzyme 15hLO-2 7; UV-Vis; 234 nm; Enzymatic reaction Step \ Notes 1. Blank cuvette to air. 2. 7 uM AA, 25 mM HEPES, 0.01% Triton X-100, pH 7.5. 3. No change in absorbance ensured. 4. Compound vehicle or compound in various concentrations depending on potency. 5. No change in absorbance ensured. 6. Enzyme concentration to achieve reaction rate between 0.02 and 0.04 AU/s. 7. Enzymatic reaction visualized until completion.

Chain of Polyunsaturated fatty acid lipoxygenase ALOX15B (Homo sapiens) (O15296 whole entry, looked up): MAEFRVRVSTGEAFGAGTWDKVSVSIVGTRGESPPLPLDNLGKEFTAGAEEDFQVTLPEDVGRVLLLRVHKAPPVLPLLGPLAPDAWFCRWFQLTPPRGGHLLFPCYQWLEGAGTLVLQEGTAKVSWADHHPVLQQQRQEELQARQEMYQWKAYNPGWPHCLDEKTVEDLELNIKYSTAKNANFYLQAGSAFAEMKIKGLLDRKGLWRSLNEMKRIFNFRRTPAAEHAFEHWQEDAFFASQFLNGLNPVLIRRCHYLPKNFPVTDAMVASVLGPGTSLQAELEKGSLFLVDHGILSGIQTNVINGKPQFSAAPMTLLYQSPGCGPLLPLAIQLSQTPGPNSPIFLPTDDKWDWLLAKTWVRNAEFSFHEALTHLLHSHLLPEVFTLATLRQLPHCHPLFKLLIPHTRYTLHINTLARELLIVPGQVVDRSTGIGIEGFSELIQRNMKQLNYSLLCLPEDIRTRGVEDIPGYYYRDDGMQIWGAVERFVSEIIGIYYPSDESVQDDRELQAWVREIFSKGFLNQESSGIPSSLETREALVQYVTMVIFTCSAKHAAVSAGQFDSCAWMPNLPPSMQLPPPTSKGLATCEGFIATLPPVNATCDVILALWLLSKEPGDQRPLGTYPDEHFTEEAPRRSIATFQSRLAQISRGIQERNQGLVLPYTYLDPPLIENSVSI

outcome, inactive:
O=C(OCC#CCSc1nnc(-c2cccc3ccccc23)o1)c1cc2ccccc2o1
COc1cccc(CNc2ccc(N3CCCCC3)cc2)c1OC
O=C1c2ccccc2NC(c2ccc(-c3cccc(Cl)c3)o2)N1O (configuration not stated)
CC(=O)N1CCN(c2ccc(NCc3ccc4c(c3)OCO4)cc2)CC1
O=C(OCC#CCSc1nnc(-c2cccc3ccccc23)o1)c1ccc(F)cc1
CC(C)Nc1oc(-c2cccc3ccccc23)nc1C#N
O=C(OCC#CCSc1nnc(-c2cccc3ccccc23)o1)c1cccs1
